Source: PubChem (National Center for Advancing Translational Sciences (NCATS))
In the library only some 0.47% were active in any assay of this set; here they are far more common.
UDG counter = Primary qHTS assay for inhibitors of Activation Induced Cytidine Deaminase (AID): UDG Counterscreen signal | Uracil-DNA glycosylase | FRET deamination/UDG coupled assay, UDG read, 4 h | Potency, µM (series often up to 115 µM), usual class: inhibitors | 91,000 compounds, 0.14% hits; further: nearly all actives have a fitted effect of over 65% in size
AID inh = Primary qHTS assay for inhibitors of Activation Induced Cytidine Deaminase (AID): AID signal; 91,000 compounds, 0.32% hits; Single-stranded DNA cytosine deaminase (Homo sapiens), Q9GZX7; AID 1347428, 2020; Potency, µM (top dose mostly 115 µM), usual class: inhibitors; AID deamination FRET fluorescence, UDG-coupled, 4 h; further: nearly all actives have a fitted effect of over 25% in size
Target sequence (Q9GZX7 whole entry, looked up): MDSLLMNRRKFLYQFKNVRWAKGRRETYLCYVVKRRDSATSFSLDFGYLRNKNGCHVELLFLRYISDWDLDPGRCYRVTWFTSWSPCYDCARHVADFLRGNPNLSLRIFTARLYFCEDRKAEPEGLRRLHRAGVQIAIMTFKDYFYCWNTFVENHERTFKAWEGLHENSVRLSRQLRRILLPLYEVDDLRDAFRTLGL
A number is an active result; ! = a repeat was not active. The call rests on the fitted dose curve; in most records, active means well fitted curve in the direction sought with a large enough effect; inconclusive means small, poorly fitted or top-dose-only effect, or another doubt; inactive means no such curve, though single readings can be large; an effect the other way counts as inactive or inconclusive.

What do the screens show for `CCOc1cc(CNc2ccc(O)cc2)cc(Br)c1OCc1ccccc1`?
UDG counter: inactive; AID inh: inactive

How did Fc1ccc(NCc2ccccc2F)cc1 do in these assays?
UDG counter: inactive; AID inh: inactive

How did CCOC(=O)c1c(C)n(-c2ccccc2)c2ccc(OC(=O)c3ccccc3NC(=O)C(C)(C)C)cc12 do in these assays?
UDG counter: inactive; AID inh: inconclusive

Results for Cc1ccc(S(=O)(=O)N2CCn3cccc3C2c2ccccc2)cc1 (stereo not given) ?
UDG counter: 89µM; AID inh: inactive

What do the screens show for `Cc1cccc(N2CCN(S(=O)(=O)c3c(C)[nH]c(=O)[nH]c3=O)CC2)c1C`?
UDG counter: inactive; AID inh: inactive

How did CCOC(=O)c1cccc(NC(=O)c2oc3c(c2C)-c2nn(CC)cc2CC3)c1 do in these assays?
UDG counter: inconclusive; AID inh: 39.8µM

Results for Cc1ccc(NC(=O)c2cccc(NC(=O)NC(C)C)c2)cc1Cl ?
UDG counter: inactive; AID inh: inactive

What do the screens show for `Cc1ccc(CNC(=O)c2c[nH]n3c(=O)c(Cc4ccc(F)cc4Cl)c(C)nc23)cc1`?
UDG counter: inactive; AID inh: 71µM

Results for CCc1ccc(-c2nc3c(c(SCc4ccccc4)n2)Cc2c(CO)cnc(C)c2O3)cc1 ?
UDG counter: inactive; AID inh: inactive

What do the screens show for `CC(C)N(CCNC(=O)C(c1ccccc1)c1ccccc1)C(C)C`?
UDG counter: inactive; AID inh: inactive

How did Cc1ccccc1Cn1c(SCc2ccc(C(=O)NCc3cccs3)cc2)nc2ccncc21 do in these assays?
UDG counter: inactive; AID inh: inactive

How did O=C(N/N=C/c1cc(Br)cs1)c1ccccc1 do in these assays?
UDG counter: inactive; AID inh: inactive

Results for CCN(CC)S(=O)(=O)c1cc(-c2nnc(Nc3ccc(OC)c(C(N)=O)c3)c3ccccc23)ccc1C ?
UDG counter: inconclusive; AID inh: 35µM

How did CC(=O)NC(Nc1cc(C(F)(F)F)ccc1Cl)C(Cl)(Cl)Cl (stereo not given) do in these assays?
UDG counter: inactive; AID inh: inactive

What do the screens show for `COc1cc(NC(=O)COCc2cc(-c3ccc4c(c3)OCO4)on2)cc(OC)c1`?
UDG counter: inconclusive; AID inh: inactive

Results for COc1cc(/C=N/O)c(Br)cc1OC(C)C ?
UDG counter: inactive; AID inh: inactive

What do the screens show for `CC1(C)C2CC=C(/C=N/NC(=S)Nc3ccc(SC(F)F)cc3)C1C2` (stereo not given)?
UDG counter: inactive; AID inh: inactive

How did Cc1ccc2[nH]c(C)c(CCNC(=S)NC(C)(C)C)c2c1 do in these assays?
UDG counter: inactive; AID inh: inactive

How did CCn1ccc2cc(S(=O)(=O)N3CCCN(C(=O)Nc4ccccc4OC)CC3)ccc21 do in these assays?
UDG counter: inactive; AID inh: inactive

What do the screens show for `Cc1nc2nc(N(Cc3ccccc3)C(=O)c3ccco3)[nH]n2c(=O)c1Cc1ccccc1Cl`?
UDG counter: inactive; AID inh: inconclusive

Results for COc1ccccc1-n1ncc2c(=O)[nH]c(SCC(=O)Nc3cccc(F)c3)nc21 ?
UDG counter: inactive; AID inh: inactive

What do the screens show for `CN(C)c1ccc(C(=O)NCc2ccc3c(c2)CCN3C(=O)c2ccccc2)cc1`?
UDG counter: 79µM; AID inh: inactive

How did CC(C)(C)OC(=O)N1CCC(c2c(C(=O)N3CCC(c4ccccc4)C3)cnn2-c2ccc(Cl)cc2)CC1 (stereo not given) do in these assays?
UDG counter: inconclusive; AID inh: 39.8µM

How did Cc1cccc(NC(=O)Cc2nc(-c3ccccc3)oc2C)n1 do in these assays?
UDG counter: inactive; AID inh: inactive

Results for COc1ccc(-c2noc(CSc3nnc(C)n3-c3ccc(F)cc3)n2)cc1 ?
UDG counter: 79µM; AID inh: inactive

What do the screens show for `CCCCCSc1nc2sc3c(c2c(=O)n1-c1ccccc1)CCN(C(C)=O)C3`?
UDG counter: inactive; AID inh: 25µM

How did CN(C(=O)c1nc(-c2cccc(F)c2)n2c1CCCCC2)c1ccccc1F do in these assays?
UDG counter: inactive; AID inh: inactive

How did Oc1ccc(NCc2ccccc2OCc2ccc(Cl)cc2)cc1 do in these assays?
UDG counter: inactive; AID inh: 32µM

What do the screens show for `CCOc1ccc(CNC(=O)c2sc3ncnc(N(C)C4CCCCC4)c3c2C)cc1`?
UDG counter: inactive; AID inh: inconclusive

Results for CC(C)NC[C@H](O)c1ccc(O)c(O)c1 ?
UDG counter: inactive; AID inh: 79µM!

Results for O=C(NCc1ccc(F)cc1)c1nn(-c2ccccc2)c2c1CCC2 ?
UDG counter: inactive; AID inh: inactive

What do the screens show for `Cc1cc(C)c(NC(=O)CSc2nnc3[nH]c(=O)cc(C)n23)c(C)c1`?
UDG counter: inactive; AID inh: inactive

What do the screens show for `CC(C)Oc1cccc(C2CC(=O)Nc3nc(N)sc32)c1` (stereo not given)?
UDG counter: inactive; AID inh: 28µM

How did COc1ccccc1OCC(=O)N1CCC(c2nc3ccccc3o2)CC1 do in these assays?
UDG counter: inactive; AID inh: inactive

What do the screens show for `COc1ccc(S(=O)(=O)N2CCn3cccc3C2c2ccccc2)cc1` (stereo not given)?
UDG counter: inconclusive; AID inh: inactive

What do the screens show for `O=S(=O)(NCCc1nnc2ccc(SCc3cccc(Cl)c3)nn12)c1ccccc1`?
UDG counter: inactive; AID inh: 40µM

How did Cc1cccc(Nc2nnc(SCC(=O)N3CCOCC3)s2)c1C do in these assays?
UDG counter: inactive; AID inh: inactive

Results for Cc1ccc(C(=O)Nc2ccc(-c3nc4ccccc4s3)c(C)c2)cc1 ?
UDG counter: inactive; AID inh: inactive

How did Cc1cc(S(=O)(=O)C(CNC(=O)COc2ccccc2)c2cccs2)ccc1F (stereo not given) do in these assays?
UDG counter: inactive; AID inh: inactive

Results for N#Cc1ccc(NCc2ccccc2Cl)cc1 ?
UDG counter: inactive; AID inh: inactive

Results for CCCN(C(=O)CCc1nc(-c2ccc(OC)cc2)no1)c1ccccc1F ?
UDG counter: inactive; AID inh: 40µM

Results for Cc1ccc(Cl)cc1N(C)C(=O)c1cnc(N2CCOCC2)c2ccccc12 ?
UDG counter: inactive; AID inh: inactive

How did COc1ccc2c(c1)Cc1sc(NC(=O)c3cccc(Br)c3)nc1-2 do in these assays?
UDG counter: inactive; AID inh: 50µM

Results for CC(=O)[C@]1(O)Cc2c(O)c3c(c(O)c2[C@@H](O[C@H]2C[C@H](N)[C@H](O)[C@H](C)O2)C1)C(=O)c1ccccc1C3=O ?
UDG counter: inactive; AID inh: 11.2µM

What do the screens show for `CCCCn1c(=N)n(CCCOc2ccc(F)cc2)c2ccccc21`?
UDG counter: inactive; AID inh: inconclusive

How did Cc1cc(N)c2ccccc2[n+]1CCCCCCCCCC[n+]1c(C)cc(N)c2ccccc21 do in these assays?
UDG counter: 89µM; AID inh: 50µM

What do the screens show for `Cc1ccc(N(Cc2cccs2)C(=O)COc2cccc(C)c2)cc1`?
UDG counter: inactive; AID inh: inconclusive

How did CC(C)CCn1c(C2CC(=O)N(Cc3ccc(F)cc3)C2)nc2ccccc21 (stereo not given) do in these assays?
UDG counter: inactive; AID inh: inactive
